Reference: PubChem BioAssay AID720518 (National Center for Advancing Translational Sciences (NCATS), 2013)
Records with an inconclusive call do not appear. Calls of active or inactive are those of the source. The call rests on the fitted dose curve.

Experiment: qHTS for Inhibitors of Cell Surface uPA Generation: Wild-type Protective Antigen (WT-PrAg) Counterscreen for Cherry-picked Compounds; further: 0% is about no effect
Details: cells, WT protective antigen toxicity counterscreen; series mostly up to 115 µM; activity (protection): at the top concentration

SMILES | activity (protection)
CC(=O)Oc1ccc(OC(C)=O)c(SCCCCCCl)c1 | -2.59% (inactive)
O=C(NCCOc1ccc(F)cc1)C1CCN(S(=O)(=O)c2ccccc2)CC1 | -0.928% (inactive)
O=C(Nc1ccc(Cl)cn1)C1CCCN(c2ncnc3c2nc2n3CCCCC2)C1 (stereo not given) | -2.43% (inactive)
COc1ccc(C(=O)NCCCN2CCOCC2)cc1 | -0.755% (inactive)
Cc1ccc(Nc2nc(Cl)c(C=O)s2)cc1 | -2.07% (inactive)
COc1cc(CN2CCN(S(=O)(=O)c3ccccc3)CC2)cc(OC)c1OC | -0.212% (inactive)
Cc1ccnc(NS(=O)(=O)c2ccc(NC(=O)C3C4C=CC(C4)C3C(=O)O)cc2)n1 (stereo not given) | 0.708% (inactive)
CC(=O)c1cccc(NC(=O)N2C3CCC2CC(O)(c2cccnc2)C3)c1 (stereo not given) | 2.27% (inactive)
O=c1ccc(S(=O)(=O)N2CCCC2)c[nH]1 | -0.609% (inactive)
CC(=O)c1ccc(N=C2SCCCN2C(=O)C2CCCCC2)cc1 | -1.93% (inactive)
CC1(C)C([N+](=O)[O-])C(c2ccc(F)cc2)NC(c2ccc(F)cc2)C1[N+](=O)[O-] (stereo not given) | 6.17% (inactive)
CC(CCc1ccccc1)NC(=O)c1ccc(NC(=O)c2cccc(Br)c2)cc1 (stereo not given) | -0.0435% (inactive)
COc1ccc(CNCCC2(C(C)C)CCOC(C)(C)C2)cc1 (stereo not given) | -0.773% (inactive)
COc1ccccc1C(=O)NCCC(=O)NCC(c1ccc(F)cc1)N1CCOCC1 (stereo not given) | -1.45% (inactive)
O=C(N/C(=C\c1cccc([N+](=O)[O-])c1)C(=O)N1CCOCC1)c1ccc([N+](=O)[O-])cc1 | 0.117% (inactive)
CC(C)(C)OC(=O)N(Cc1ccccc1)Cc1ccccc1OCc1cccc(NC(=O)C2CC2)c1 | -1.87% (inactive)
CCCN1CCN(C(=O)CCCn2c(C)c3cnn(-c4ccccc4)c(=O)c3c2C)CC1 | -1.21% (inactive)
CCN(CC)S(=O)(=O)c1ccc(NC(=S)Nc2ccc(F)cc2)cc1 | -1.28% (inactive)
CCOc1ccc(-n2cnc3scc(-c4ccc(OC)c(OC)c4)c3c2=O)cc1 | -2.53% (inactive)
Cc1c(C(=O)N(Cc2ccccc2Cl)C2CCS(=O)(=O)C2)oc2ccccc12 (stereo not given) | -2.16% (inactive)

SMILES | activity (protection)
O=C(CSC1=NS(=O)(=O)c2ccccc2N1)Nc1nccs1 | 0.09% (inactive)
CN1CC[C@]23c4ccccc4N[C@H]1[C@]21CCN(C)[C@H]3Nc2ccccc21 | 11% (inactive)
CC(C)OC(=O)Nc1ccc(-c2ccc(NC(=O)OC(C)C)cc2Cl)c(Cl)c1 | 5.2% (inactive)
CC(C)(C)S(=O)(=O)N1C[C@H]2CC/C=C\C/C(c3ccccc3)=C\2[C@@H]1CCO | -0.255% (inactive)
Cc1cc(C)cc(NC(=O)COC(=O)CCn2c(C)csc2=O)c1 | 0.0327% (inactive)
C=CCn1c(=O)c(C(=O)NCCc2ccc(Cl)cc2)c(O)c2cc(OC)c(OC)cc21 | 1.13% (inactive)
Cc1nc2ccc(Br)cn2c1C(=O)N/N=C\c1ccccc1Cl | 1.22% (inactive)
COc1ccc(NC(=O)CN2C(=O)CSc3ncccc32)cc1 | 1.25% (inactive)
CCC(C)C(NC(=O)c1ccccc1)C(=O)Nc1ccc(S(=O)(=O)Nc2cc(C)nc(C)n2)cc1 (stereo not given) | 0.77% (inactive)
COc1cccc(CNC(=O)C2CCCN(S(=O)(=O)c3ccc4c(c3)C(C)(C)C(=O)N4C)C2)c1 (stereo not given) | 0.799% (inactive)
Cc1c(NC(=O)C(C)OC(=O)CCC2CCCC2)c(=O)n(-c2ccccc2)n1C (stereo not given) | 0.713% (inactive)
Fc1cccc(Cl)c1CSc1ccc(-c2cccnc2)nn1 | -1.61% (inactive)
COc1ccc(C2=C/C(=C\c3ccccc3OC(C)=O)C(=O)O2)cc1 | -1.93% (inactive)
O=S(=O)(NCCc1ccccc1F)c1cccc(S(=O)(=O)N2CCOCC2)c1 | -1.88% (inactive)
CN(C)S(=O)(=O)c1ccc(NC(=O)COC(=O)CC2CC3CCC2C3)cc1 (stereo not given) | 0.767% (inactive)
COc1cc(NC(=O)COC(=O)c2cc(S(=O)(=O)N3CCCCC3)ccc2Cl)c(C)cc1[N+](=O)[O-] | 0.664% (inactive)
CCn1c2ccccc2c2n[nH]c(=S)nc21 | -0.605% (inactive)
CCCCN(CC(=O)NCc1ccc(F)cc1)C(=O)c1ccco1 | 1.58% (inactive)
CC(C)c1ccc(SCc2noc(C(=O)NCC3CCCO3)c2C(=O)O)cc1 (stereo not given) | 0.0703% (inactive)
Cc1nc(NC2CCCCC2)c2nnn(Cc3ccccc3Cl)c2n1 | 1.59% (inactive)
